Here are results for 1 molecule from PubChem BioAssay (NCATS).

This assay relates to Zika virus NS2B-NS3 protease. Put plainly: Primary screen GU AMC qHTS for Zika virus inhibitors (AID 1347154). Also: nearly all actives have a fitted effect of over 70% in size. The essentials: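 Fluorogenic AMC-substrate cleavage by noncovalent NS2B-NS3 protease complex (25 nM, pH 8.0 Tris buffer with Tween 20) followed for 15 minutes at room temperature (~20% conversion). Percent inhibition from ex340/em450 signal change, fitted by 4-parameter Hill equation.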

Inconclusive results are not listed. Entries that show only a call come without a potency. Active and inactive are the calls of the source. Calls follow the shape of the dose curve; as a rule, active = well fitted inhibition curve with a large enough effect; inconclusive = small, poorly fitted or top-dose-only effect; inactive = flat fitted curve, though single readings scatter.

As for `C=C1CC2COC(=O)C2(Cc2ccc3ccccc3c2)C1` (stereo unspecified), the Potency result was “inactive”.
